About 83,000 compounds went through this panel and 20% of them were active in at least one assay; those are over-represented in the sample as a whole.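 Cell lines were cultured in 96-well plates, exposed to a single compound concentration, and assessed for percent growth 48 hours later.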 Active and inactive are the calls of the source. How the source made its calls: active means growth percent below 10; inactive means the rest.
How the values were obtained:
Assay in all cases: NCI-60 one-dose screen, 48 h (100 = growth as untreated, 0 = no growth, -100 = all killed)
HCT-15 colon = details: 10 µM unless noted
HT29 colon = details: 10 µM unless noted
SNB-75 CNS = details: 10 µM unless noted
SNB-19 CNS = details: 10 µM unless noted
U251 CNS = details: 10 µM unless noted
PC-3 prostate = details: 10 µM unless noted
SK-MEL-5 melanoma = details: 10 µM unless noted
UACC-62 melanoma = details: 10 µM unless noted
LOX IMVI melanoma = details: 10 µM
SK-MEL-28 melanoma = details: 10 µM unless noted
SK-MEL-2 melanoma = details: 10 µM unless noted
EKVX NSCLC = details: 10 µM unless noted
SN12C renal = details: 10 µM unless noted
UO-31 renal = details: 10 µM unless noted
TK-10 renal = details: 10 µM unless noted
ACHN renal = details: 10 µM unless noted
CAKI-1 renal = details: 10 µM unless noted
A498 renal = details: 10 µM unless noted
CCRF-CEM leukemia = details: 10 µM unless noted
MOLT-4 leukemia = details: 10 µM unless noted

Measured: growth

CCOC(=N)CC(=O)Nc1cccc(C)c1Cl
inactive: HCT-15 colon 100% | HT29 colon 116% | SNB-75 CNS 86% | SNB-19 CNS 109% | U251 CNS 103% | PC-3 prostate 93.6% | SK-MEL-5 melanoma 94.9% | UACC-62 melanoma 93.9% | LOX IMVI melanoma 93% | SK-MEL-28 melanoma 105% | SK-MEL-2 melanoma 118% | EKVX NSCLC 109% | SN12C renal 98.6% | UO-31 renal 70.5% | TK-10 renal 113% | ACHN renal 105% | CAKI-1 renal 93.7% | A498 renal 120% | CCRF-CEM leukemia 109% | MOLT-4 leukemia 108%

NNC(=O)CCCCl
inactive: HCT-15 colon 104% | HT29 colon 112% | SNB-75 CNS 95% | SNB-19 CNS 121% | U251 CNS 98.3% | PC-3 prostate 104% | SK-MEL-5 melanoma 102% | UACC-62 melanoma 103% | LOX IMVI melanoma 91.3% | SK-MEL-28 melanoma 110% | SK-MEL-2 melanoma 105% | EKVX NSCLC 98.6% | SN12C renal 102% | UO-31 renal 90.5% | TK-10 renal 111% | ACHN renal 114% | CAKI-1 renal 107% | A498 renal 117% | CCRF-CEM leukemia 112% | MOLT-4 leukemia 120%

Oc1cccc(CNC2CCCCC2)c1
inactive: HCT-15 colon 105% | HT29 colon 100% | SNB-75 CNS 90.4% | SNB-19 CNS 95% | U251 CNS 106% | PC-3 prostate 99.8% | SK-MEL-5 melanoma 103% | UACC-62 melanoma 96.5% | LOX IMVI melanoma 113% | SK-MEL-28 melanoma 110% | SK-MEL-2 melanoma 115% | EKVX NSCLC 115% | SN12C renal 106% | UO-31 renal 86.6% | TK-10 renal 105% | ACHN renal 107% | CAKI-1 renal 106% | A498 renal 136% | CCRF-CEM leukemia 107% | MOLT-4 leukemia 106%

CC(C)(C)NCCC(O)c1cc(C(F)(F)F)nc2c(C(F)(F)F)cccc12 (stereo not given)
active: LOX IMVI melanoma 1.78%
inactive: HCT-15 colon 79.2% | HT29 colon 66.5% | SNB-75 CNS 78.2% | SNB-19 CNS 87.2% | U251 CNS 54.3% | PC-3 prostate 55.3% | SK-MEL-5 melanoma 81.8% | UACC-62 melanoma 74.7% | SK-MEL-28 melanoma 117% | SK-MEL-2 melanoma 102% | EKVX NSCLC 86.7% | SN12C renal 84.7% | UO-31 renal 45.7% | TK-10 renal 82.9% | ACHN renal 67.2% | CAKI-1 renal 75.4% | A498 renal 33.3% | CCRF-CEM leukemia 94.5% | MOLT-4 leukemia 89.6%

Clc1ncnc2nc[nH]c12
inactive: HCT-15 colon 96.4% | HT29 colon 107% | SNB-75 CNS 82.9% | SNB-19 CNS 96.4% | U251 CNS 103% | PC-3 prostate 96.4% | SK-MEL-5 melanoma 98.9% | UACC-62 melanoma 91.1% | LOX IMVI melanoma 95.1% | SK-MEL-28 melanoma 99.8% | SK-MEL-2 melanoma 118% | EKVX NSCLC 101% | SN12C renal 93.4% | UO-31 renal 77.2% | TK-10 renal 107% | ACHN renal 96.2% | CAKI-1 renal 108% | A498 renal 101% | CCRF-CEM leukemia 103% | MOLT-4 leukemia 100%

CC1(C)CC(=O)C=C(N)C1
inactive: HCT-15 colon 102% | HT29 colon 96.1% | SNB-75 CNS 76.1% | SNB-19 CNS 105% | U251 CNS 98.8% | PC-3 prostate 93% | SK-MEL-5 melanoma 131% | UACC-62 melanoma 98.5% | LOX IMVI melanoma 98.1% | SK-MEL-28 melanoma 104% | SK-MEL-2 melanoma 98.4% | EKVX NSCLC 60.3% | SN12C renal 99.3% | UO-31 renal 85.7% | TK-10 renal 99.2% | ACHN renal 107% | CAKI-1 renal 85.1% | A498 renal 85.1% | CCRF-CEM leukemia 124% | MOLT-4 leukemia 59.5%

CC(=O)N(C(C)=O)c1ccc(C)cc1
inactive: HCT-15 colon 96% | HT29 colon 105% | SNB-75 CNS 89.1% | SNB-19 CNS 93.8% | U251 CNS 97.6% | PC-3 prostate 93.7% | SK-MEL-5 melanoma 95.5% | UACC-62 melanoma 91.4% | LOX IMVI melanoma 92.1% | SK-MEL-28 melanoma 107% | SK-MEL-2 melanoma 106% | EKVX NSCLC 92.6% | SN12C renal 96.1% | UO-31 renal 92.4% | TK-10 renal 99.1% | ACHN renal 112% | CAKI-1 renal 92.7% | A498 renal 119% | CCRF-CEM leukemia 106% | MOLT-4 leukemia 93.9%

CC(C)Sc1ncnc2nc[nH]c12
inactive: HCT-15 colon 103% | HT29 colon 113% | SNB-75 CNS 115% | SNB-19 CNS 99.5% | U251 CNS 107% | PC-3 prostate 91.6% | SK-MEL-5 melanoma 104% | UACC-62 melanoma 93.3% | LOX IMVI melanoma 100% | SK-MEL-28 melanoma 82.8% | SK-MEL-2 melanoma 108% | EKVX NSCLC 94.7% | SN12C renal 96.7% | UO-31 renal 95.9% | TK-10 renal 116% | ACHN renal 99.6% | CAKI-1 renal 101% | A498 renal 59.3% | CCRF-CEM leukemia 111% | MOLT-4 leukemia 146%

CCOC(=O)c1cc(C)[nH]c(=O)c1C#N
inactive: HCT-15 colon 101% | HT29 colon 105% | SNB-75 CNS 85.7% | SNB-19 CNS 106% | U251 CNS 102% | PC-3 prostate 80.7% | SK-MEL-5 melanoma 107% | UACC-62 melanoma 104% | LOX IMVI melanoma 97.7% | SK-MEL-28 melanoma 112% | SK-MEL-2 melanoma 104% | EKVX NSCLC 86.8% | SN12C renal 102% | UO-31 renal 105% | TK-10 renal 101% | ACHN renal 101% | CAKI-1 renal 56.9% | A498 renal 108% | CCRF-CEM leukemia 81.9% | MOLT-4 leukemia 72.1%

O=C(O)Cc1ccccn1
inactive: HCT-15 colon 99.7% | HT29 colon 103% | SNB-75 CNS 103% | SNB-19 CNS 101% | U251 CNS 99% | PC-3 prostate 102% | SK-MEL-5 melanoma 104% | UACC-62 melanoma 106% | LOX IMVI melanoma 113% | SK-MEL-28 melanoma 106% | SK-MEL-2 melanoma 106% | EKVX NSCLC 109% | SN12C renal 112% | UO-31 renal 95.1% | TK-10 renal 105% | ACHN renal 105% | CAKI-1 renal 93.9% | A498 renal 94.4% | CCRF-CEM leukemia 101% | MOLT-4 leukemia 89.3%

ClCc1cccc2c(CCl)cccc12
inactive: HCT-15 colon 73.8% | HT29 colon 71.1% | SNB-75 CNS 88% | SNB-19 CNS 70.4% | U251 CNS 56.6% | PC-3 prostate 65.9% | SK-MEL-5 melanoma 77.6% | UACC-62 melanoma 64% | SK-MEL-28 melanoma 83.7% | SK-MEL-2 melanoma 84.3% | EKVX NSCLC 82.2% | SN12C renal 64.5% | UO-31 renal 60.4% | TK-10 renal 86.8% | ACHN renal 31.5% | CAKI-1 renal 15.2% | A498 renal 107% | CCRF-CEM leukemia 29.8% | MOLT-4 leukemia 27.7%
active: LOX IMVI melanoma -51.8%

Cc1ccc2nc(-c3ccc(N=Cc4ccccc4O)cc3)sc2c1
inactive: HCT-15 colon 80.1% | HT29 colon 93.4% | SNB-75 CNS 47.4% | SNB-19 CNS 92.3% | U251 CNS 91.6% | PC-3 prostate 85.4% | SK-MEL-5 melanoma 109% | UACC-62 melanoma 84.7% | LOX IMVI melanoma 86.9% | SK-MEL-28 melanoma 110% | SK-MEL-2 melanoma 101% | EKVX NSCLC 90.3% | SN12C renal 90.4% | UO-31 renal 60% | TK-10 renal 139% | ACHN renal 90.6% | CAKI-1 renal 67.7% | A498 renal 64.5% | CCRF-CEM leukemia 77.4% | MOLT-4 leukemia 82.3%

CSc1nsc(N)n1
inactive: HCT-15 colon 95.5% | HT29 colon 95.1% | SNB-75 CNS 87.4% | SNB-19 CNS 96% | U251 CNS 94.9% | PC-3 prostate 93.6% | SK-MEL-5 melanoma 101% | UACC-62 melanoma 93.1% | LOX IMVI melanoma 98.2% | SK-MEL-28 melanoma 106% | SK-MEL-2 melanoma 94.2% | EKVX NSCLC 97.4% | SN12C renal 96% | UO-31 renal 82.3% | TK-10 renal 101% | ACHN renal 107% | CAKI-1 renal 97.2% | A498 renal 87.5% | CCRF-CEM leukemia 108% | MOLT-4 leukemia 97.9%

Oc1ccc2ccccc2c1CN1CCOCC1
inactive: HCT-15 colon 107% | HT29 colon 110% | SNB-75 CNS 95.6% | SNB-19 CNS 110% | U251 CNS 110% | PC-3 prostate 99.9% | SK-MEL-5 melanoma 113% | UACC-62 melanoma 111% | LOX IMVI melanoma 115% | SK-MEL-28 melanoma 107% | SK-MEL-2 melanoma 103% | EKVX NSCLC 113% | SN12C renal 107% | UO-31 renal 74.6% | TK-10 renal 123% | ACHN renal 103% | CAKI-1 renal 94.6% | A498 renal 112% | CCRF-CEM leukemia 95.3% | MOLT-4 leukemia 99.6%

O=C1C=C(c2ccccc2)C(O)(c2ccccc2)C1 (stereo not given)
inactive: HCT-15 colon 132% | HT29 colon 97.8% | SNB-75 CNS 77.6% | SNB-19 CNS 135% | U251 CNS 106% | PC-3 prostate 92.8% | SK-MEL-5 melanoma 106% | UACC-62 melanoma 92.3% | LOX IMVI melanoma 93.6% | SK-MEL-28 melanoma 108% | SK-MEL-2 melanoma 103% | EKVX NSCLC 89.8% | SN12C renal 99.7% | UO-31 renal 83.5% | TK-10 renal 99.6% | ACHN renal 96% | CAKI-1 renal 89.9% | A498 renal 105% | CCRF-CEM leukemia 100% | MOLT-4 leukemia 95.4%

O=C(O)CC1=CCCCC1
inactive: HCT-15 colon 98.1% | HT29 colon 105% | SNB-75 CNS 89.6% | SNB-19 CNS 97.2% | U251 CNS 105% | PC-3 prostate 96% | SK-MEL-5 melanoma 101% | UACC-62 melanoma 98% | LOX IMVI melanoma 94.5% | SK-MEL-28 melanoma 95.5% | SK-MEL-2 melanoma 119% | EKVX NSCLC 97.5% | SN12C renal 104% | UO-31 renal 89.1% | TK-10 renal 108% | ACHN renal 91.1% | CAKI-1 renal 97.7% | A498 renal 74.8% | CCRF-CEM leukemia 96.9% | MOLT-4 leukemia 97.5%
